Read-out in test [1]: E-selectin (Homo sapiens) (UniProt P16581)
Description: BSK_SAg_Eselectin: BioMAP Diversity Plus: SAg Assay for Eselectin Biomarker Activity (AID 2283091). The conditions noted are these: primary human HUVEC with PBMC; actives raise or lower the signal. An outline of the steps: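 Cell-surface E-selectin is read by ELISA at 24 h in the SAg co-culture of HUVEC and PBMC. Curves are fitted in both directions relative to DMSO. Parallel SRB total-protein staining tracks overt toxicity.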

Read-out in test [2]: Monokine induced gamma interferon (MIG), CXCL9 (gene 4283)
Description: BSK_SAg_MIG: BioMAP Diversity Plus: SAg Assay for Monokine induced gamma interferon (MIG) Biomarker Activity (AID 2283092). Particulars: primary human HUVEC with PBMC; actives raise or lower the signal. An outline of the steps:
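Endothelial cells and PBMC were co-cultured, exposed to test chemicals, and sampled 24 h later. MIG was measured by ELISA, and responses were fitted in both directions relative to DMSO.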

Read-out in test [3]: Interleukin-8 (IL8), CXCL8 (gene 3576)
Description: BSK_SAg_IL8: BioMAP Diversity Plus: SAg Assay for Interleukin-8 (IL8) Biomarker Activity (AID 2283094). Particulars: primary human HUVEC with PBMC; actives raise or lower the signal. In short, it runs like this: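 Human umbilical vein endothelial cells co-cultured with peripheral blood mononuclear cells; IL-8 measured by ELISA 24 h after chemical dosing. Bidirectional concentration-response fitting used DMSO as negative control and activity baseline.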

Test [4] is described as follows: BSK_SAg_Proliferation: Cell Proliferation Assessment in the BioMAP Diversity Plus: SAg Assay (AID 2283095).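 Also: relative cell number as total protein by SRB absorbance in sub-confluent culture.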 The conditions noted are these: primary human HUVEC with PBMC. In short, it runs like this: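 Human umbilical vein endothelial cells co-cultured with peripheral blood mononuclear cells; total protein measured by sulforhodamine B staining (0.1% SRB after 10% TCA fixation), absorbance at 560 nm, at 96 h. Bidirectional fit against DMSO baseline.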

Test [5] in a line: BSK_SAg_SRB: Viability Assessment in the BioMAP Diversity Plus: SAg Assay (AID 2283096).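 Also: cells read one day after compound addition; hits may be either gain or loss of signal compared with DMSO.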 Particulars: primary human HUVEC with PBMC. In short, it runs like this: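 Human umbilical vein endothelial cells co-cultured with PBMC, read 24 h after compound dosing. Total protein measured by sulforhodamine B staining (0.1% SRB after 10% TCA fixation, absorbance 560 nm); bidirectional fit versus DMSO baseline.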

Test [6] has as its target human CYP19A1, CYP19A1 (gene 1588) (UniProt P11511). Description: NVS_ADME_hCYP19A1: NovaScreen (NVS) CYP450-related Enzyme Activity (ADME) Assay for human CYP19A1 (AID 2283098; active = hit-call score of the fitted dose curve at least 0.9, where 1 is the maximum). An outline of the steps:
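Recombinant enzyme in a cell-free format, read 0.5 h after dosing by fluorescence from a fluorogenic substrate. Loss of signal was fitted against acetonitrile as baseline. Primary screen in duplicate at 10 uM, actives then tested in concentration series.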

Test [7] addresses Cytochrome P450 2C19 (Homo sapiens) (UniProt P33261). Description: NVS_ADME_hCYP2C19: NovaScreen (NVS) CYP450-related Enzyme Activity (ADME) Assay for human CYP2C19 (AID 2283113; active = hit-call score of the fitted dose curve at least 0.9, where 1 is the maximum;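 also: potency for inhibition seen as loss of fluorescent signal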). In short, it runs like this: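 Compounds first screened in duplicate at 10 uM, then confirmed in concentration series. Insect-cell-expressed human CYP2C19 turned over a fluorogenic substrate, and fluorescence was read after 1 h. Inhibition taken as signal loss relative to acetonitrile.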

Test [8] addresses human CYP1A1, CYP1A1 (gene 1543) (UniProt P04798). The experiment in a line: NVS_ADME_hCYP1A1: NovaScreen (NVS) CYP450-related Enzyme Activity (ADME) Assay for human CYP1A1 (AID 2283100; active = hit-call score of the fitted dose curve at least 0.9, where 1 is the maximum). In short, it runs like this:
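Chemicals were first tested in duplicate at 10 uM, and those passing a 30% inhibition threshold were rerun as concentration series topping at 20 uM. Fluorescence read-out of recombinant enzyme turnover after 1 h, relative to acetonitrile.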

For test [9], the target named is rat CYP1A2, Cyp1a2 (gene 24297) (UniProt P04799). The experiment in a line: NVS_ADME_rCYP1A2: NovaScreen (NVS) CYP450-related Enzyme Activity (ADME) Assay for rat CYP1A2 (AID 2283115; active = hit-call score of the fitted dose curve at least 0.9, where 1 is the maximum). In short, it runs like this: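 Cell-free recombinant rat enzyme with fluorogenic substrate, read by fluorescence intensity 1 hour after dosing. Loss of signal versus acetonitrile negative control; primary screen at 10 uM in duplicate, actives followed in concentration series.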
Sequence of rat CYP1A2, Cyp1a2 (gene 24297) (P04799 whole entry, looked up): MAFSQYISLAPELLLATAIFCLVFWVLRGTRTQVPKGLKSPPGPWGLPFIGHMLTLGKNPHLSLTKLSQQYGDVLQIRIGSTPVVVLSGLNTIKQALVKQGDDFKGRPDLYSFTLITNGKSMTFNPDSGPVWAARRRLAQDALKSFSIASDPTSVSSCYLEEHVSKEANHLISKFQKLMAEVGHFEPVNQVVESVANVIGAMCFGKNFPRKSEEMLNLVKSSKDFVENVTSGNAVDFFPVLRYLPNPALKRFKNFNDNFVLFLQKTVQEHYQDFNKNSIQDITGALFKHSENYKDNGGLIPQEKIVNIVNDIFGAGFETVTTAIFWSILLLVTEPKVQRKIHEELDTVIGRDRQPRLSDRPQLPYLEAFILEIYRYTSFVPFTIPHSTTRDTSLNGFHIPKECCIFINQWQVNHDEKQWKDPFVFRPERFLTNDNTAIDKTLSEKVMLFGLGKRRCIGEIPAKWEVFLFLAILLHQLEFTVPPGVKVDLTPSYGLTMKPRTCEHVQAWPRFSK

Test [10] in a line: BSK_SAg_PBMCCytotoxicity: PBMC Cytotoxicity Assessment in the BioMAP Diversity Plus: SAg Assay (AID 2283093).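 Also: PBMC viability measured as Alamar Blue reduction fluorescence at 546/580 nm; fitted both ways against DMSO so a hit may be loss or gain of signal.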 The conditions noted are these: primary human HUVEC with PBMC. In short, it runs like this: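 HUVEC/PBMC co-culture; PBMC exposed to chemical 1 h before SEB and TSST-1 activation (20 ng/mL each), incubated 90 h, then Alamar Blue 6 h, fluorescence 546/580 nm. Bidirectional fit versus DMSO baseline.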

Test [11] deals with human CYP1A2, CYP1A2 (gene 1544) (UniProt P05177). The experiment in a line: NVS_ADME_hCYP1A2: NovaScreen (NVS) CYP450-related Enzyme Activity (ADME) Assay for human CYP1A2 (AID 2283102; active = hit-call score of the fitted dose curve at least 0.9, where 1 is the maximum;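 also: potency for inhibition since loss of fluorescence marks reduced CYP1A2 activity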). In short, it runs like this:
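Enzyme activity of insect-cell-expressed human CYP1A2 measured by fluorescence 0.5 h after compound addition, relative to acetonitrile. Compounds first tested in duplicate at 10 uM, actives followed up in concentration series.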

Test [12] concerns the target human CYP2C9, CYP2C9 (gene 1559) (UniProt P11712). The experiment in a line: NVS_ADME_hCYP2C9: NovaScreen (NVS) CYP450-related Enzyme Activity (ADME) Assay for human CYP2C9 (AID 2283108; active = hit-call score of the fitted dose curve at least 0.9, where 1 is the maximum). An outline of the steps:
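Recombinant human CYP2C9 expressed in SF9 cells, fluorogenic substrate, fluorescence read 0.75 h after dosing. Chemicals first run in duplicate at 10 uM, with actives followed in concentration series; loss of signal versus acetonitrile baseline.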

In test [13] the target is rat CYP2A1, Cyp2a1 (gene 24894) (UniProt P11711). The experiment in a line: NVS_ADME_rCYP2A1: NovaScreen (NVS) CYP450-related Enzyme Activity (ADME) Assay for rat CYP2A1 (AID 2283114). In short, it runs like this: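 Recombinant rat CYP2A1, cell-free, fluorogenic substrate turnover read by fluorescence intensity 0.75 h after dosing. Primary screen at 10 uM in duplicate; actives rerun as concentration-response up to 20 uM; loss of signal versus acetonitrile control.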
Sequence of rat CYP2A1, Cyp2a1 (gene 24894) (P11711 whole entry, looked up): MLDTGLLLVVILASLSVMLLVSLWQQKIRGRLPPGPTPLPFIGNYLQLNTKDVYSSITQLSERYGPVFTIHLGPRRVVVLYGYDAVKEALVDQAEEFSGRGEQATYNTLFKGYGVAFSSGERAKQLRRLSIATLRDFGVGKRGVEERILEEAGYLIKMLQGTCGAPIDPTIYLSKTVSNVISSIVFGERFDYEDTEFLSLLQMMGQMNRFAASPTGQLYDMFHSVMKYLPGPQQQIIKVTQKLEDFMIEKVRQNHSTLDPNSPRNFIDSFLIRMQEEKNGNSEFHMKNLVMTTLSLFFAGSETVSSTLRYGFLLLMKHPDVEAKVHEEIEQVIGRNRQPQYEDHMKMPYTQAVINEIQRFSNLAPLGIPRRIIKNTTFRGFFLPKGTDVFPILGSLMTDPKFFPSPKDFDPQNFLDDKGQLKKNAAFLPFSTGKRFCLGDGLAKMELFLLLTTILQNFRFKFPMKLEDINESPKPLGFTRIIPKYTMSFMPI

The next test relates to rat CYP2B1, gene 24300. Description: NVS_ADME_rCYP2B1: NovaScreen (NVS) CYP450-related Enzyme Activity (ADME) Assay for rat CYP2B1 (AID 2283117; active = hit-call score of the fitted dose curve at least 0.9, where 1 is the maximum). An outline of the steps:
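Recombinant rat CYP2B1 with fluorogenic substrate, read at 0.75 h. Primary screen in duplicate at 10 uM; compounds meeting threshold (e.g., 30% inhibition) re-run in concentration-response up to 20 uM. Fitted against acetonitrile control.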

Test [14] has as its target human CYP2J2, CYP2J2 (gene 1573) (UniProt P51589). The experiment in a line: NVS_ADME_hCYP2J2: NovaScreen (NVS) CYP450-related Enzyme Activity (ADME) Assay for human CYP2J2 (AID 2283106; active = hit-call score of the fitted dose curve at least 0.9, where 1 is the maximum). An outline of the steps:
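Cell-free assay of recombinant CYP2J2 with a fluorogenic substrate, read 1 h after dosing; loss of signal versus acetonitrile. Primary screen at 10 uM in duplicate, then concentration-response up to 20 uM for chemicals passing threshold (e.g., 30% inhibition).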

The target in test [15] is Cytochrome P450 3A4 (Homo sapiens) (UniProt P08684). Description: NVS_ADME_hCYP3A4: NovaScreen (NVS) CYP450-related Enzyme Activity (ADME) Assay for human CYP3A4 (AID 2283110; active = hit-call score of the fitted dose curve at least 0.9, where 1 is the maximum). An outline of the steps:
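Cell-free recombinant enzyme expressed in insect cells; fluorescent substrate turnover read after 0.33 h, acetonitrile as negative control. Primary screen in duplicate at 10 uM, actives then tested in concentration series.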

Consider 15 compounds from PubChem BioAssay (EPA / NIEHS).

SMILES strings stand for the structures. Where “and” joins values, the source holds several entries; their conditions need not be identical. Identical values can stand only once. Records with an inconclusive call do not appear. Some compounds were tested as several samples or in several runs, with calls that do not always agree. Calls of active or inactive are those of the source. The calls were made as follows, unless noted: active = hit-call score of the fitted dose curve at least 0.9, where 1 is the maximum; inactive = score below 0.9.

Sequence of E-selectin (Homo sapiens) (P16581 whole entry, looked up): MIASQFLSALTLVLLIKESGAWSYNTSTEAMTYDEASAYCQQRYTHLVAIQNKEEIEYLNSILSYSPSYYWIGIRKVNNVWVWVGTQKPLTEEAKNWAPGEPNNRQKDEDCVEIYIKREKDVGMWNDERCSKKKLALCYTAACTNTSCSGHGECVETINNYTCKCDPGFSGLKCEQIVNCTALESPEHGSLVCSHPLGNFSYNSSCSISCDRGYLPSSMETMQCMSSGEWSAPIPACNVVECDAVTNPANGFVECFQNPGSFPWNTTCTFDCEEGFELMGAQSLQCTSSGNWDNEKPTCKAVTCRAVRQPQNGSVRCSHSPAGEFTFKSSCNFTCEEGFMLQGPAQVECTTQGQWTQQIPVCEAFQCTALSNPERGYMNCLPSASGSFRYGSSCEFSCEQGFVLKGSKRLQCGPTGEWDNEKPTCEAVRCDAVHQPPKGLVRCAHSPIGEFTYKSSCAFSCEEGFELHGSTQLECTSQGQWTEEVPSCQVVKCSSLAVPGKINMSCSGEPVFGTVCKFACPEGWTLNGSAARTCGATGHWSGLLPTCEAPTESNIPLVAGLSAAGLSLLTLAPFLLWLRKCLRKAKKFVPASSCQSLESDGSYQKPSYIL
Sequence of human CYP19A1, CYP19A1 (gene 1588) (P11511 whole entry, looked up): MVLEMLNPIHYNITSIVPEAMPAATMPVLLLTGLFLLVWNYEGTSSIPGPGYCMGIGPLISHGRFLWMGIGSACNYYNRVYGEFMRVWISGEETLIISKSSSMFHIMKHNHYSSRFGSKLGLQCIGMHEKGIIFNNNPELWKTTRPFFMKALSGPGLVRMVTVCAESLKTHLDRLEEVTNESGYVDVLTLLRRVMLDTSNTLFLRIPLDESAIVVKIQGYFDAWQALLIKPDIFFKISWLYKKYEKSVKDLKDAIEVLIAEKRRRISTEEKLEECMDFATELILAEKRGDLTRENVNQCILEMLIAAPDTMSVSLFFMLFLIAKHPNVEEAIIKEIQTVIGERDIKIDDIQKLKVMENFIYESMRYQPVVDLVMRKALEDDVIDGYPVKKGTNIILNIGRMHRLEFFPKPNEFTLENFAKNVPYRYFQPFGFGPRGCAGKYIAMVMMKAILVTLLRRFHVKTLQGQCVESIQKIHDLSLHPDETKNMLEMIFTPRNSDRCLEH
Sequence of human CYP1A2, CYP1A2 (gene 1544) (P05177 whole entry, looked up): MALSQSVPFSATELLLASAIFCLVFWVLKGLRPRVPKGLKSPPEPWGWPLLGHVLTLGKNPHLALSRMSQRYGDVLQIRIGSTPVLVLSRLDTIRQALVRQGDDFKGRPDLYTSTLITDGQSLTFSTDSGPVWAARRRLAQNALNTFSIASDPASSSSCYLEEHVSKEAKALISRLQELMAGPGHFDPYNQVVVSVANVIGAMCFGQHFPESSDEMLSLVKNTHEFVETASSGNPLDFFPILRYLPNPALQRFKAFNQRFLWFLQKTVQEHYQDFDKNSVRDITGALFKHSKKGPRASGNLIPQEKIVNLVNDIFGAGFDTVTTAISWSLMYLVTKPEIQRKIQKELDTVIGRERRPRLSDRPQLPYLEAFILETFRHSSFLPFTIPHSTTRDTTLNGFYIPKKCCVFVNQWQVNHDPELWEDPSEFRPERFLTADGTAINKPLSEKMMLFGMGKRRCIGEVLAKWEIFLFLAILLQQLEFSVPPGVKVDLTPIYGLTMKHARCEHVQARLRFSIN
Sequence of human CYP1A1, CYP1A1 (gene 1543) (P04798 whole entry, looked up): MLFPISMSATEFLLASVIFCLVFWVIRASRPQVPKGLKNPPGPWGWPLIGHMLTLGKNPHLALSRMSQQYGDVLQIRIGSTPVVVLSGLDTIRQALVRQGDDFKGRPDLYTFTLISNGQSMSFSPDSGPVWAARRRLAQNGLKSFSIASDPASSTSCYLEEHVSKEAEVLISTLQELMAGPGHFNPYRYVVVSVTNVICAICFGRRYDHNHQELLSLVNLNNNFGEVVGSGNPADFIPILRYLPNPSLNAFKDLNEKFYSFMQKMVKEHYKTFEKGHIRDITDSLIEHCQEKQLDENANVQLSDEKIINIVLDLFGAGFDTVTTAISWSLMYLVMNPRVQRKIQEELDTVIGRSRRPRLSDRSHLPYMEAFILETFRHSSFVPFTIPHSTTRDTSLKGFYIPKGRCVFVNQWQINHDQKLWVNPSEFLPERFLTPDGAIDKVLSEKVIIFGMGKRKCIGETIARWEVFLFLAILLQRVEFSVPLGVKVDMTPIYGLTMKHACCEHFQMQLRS
Sequence of human CYP2J2, CYP2J2 (gene 1573) (P51589 whole entry, looked up): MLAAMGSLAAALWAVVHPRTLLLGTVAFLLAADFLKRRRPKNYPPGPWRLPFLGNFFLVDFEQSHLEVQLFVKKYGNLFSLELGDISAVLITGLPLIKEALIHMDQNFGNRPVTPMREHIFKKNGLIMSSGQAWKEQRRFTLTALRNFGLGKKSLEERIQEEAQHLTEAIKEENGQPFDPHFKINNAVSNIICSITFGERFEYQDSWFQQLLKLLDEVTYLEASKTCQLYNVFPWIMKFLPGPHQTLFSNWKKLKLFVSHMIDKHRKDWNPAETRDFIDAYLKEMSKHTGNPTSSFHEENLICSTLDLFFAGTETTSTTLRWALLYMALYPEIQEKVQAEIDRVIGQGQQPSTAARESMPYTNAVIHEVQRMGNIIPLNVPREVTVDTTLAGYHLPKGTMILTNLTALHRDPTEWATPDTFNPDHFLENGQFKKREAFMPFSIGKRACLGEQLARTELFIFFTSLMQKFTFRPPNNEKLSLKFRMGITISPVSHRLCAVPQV
Sequence of human CYP2C9, CYP2C9 (gene 1559) (P11712 whole entry, looked up): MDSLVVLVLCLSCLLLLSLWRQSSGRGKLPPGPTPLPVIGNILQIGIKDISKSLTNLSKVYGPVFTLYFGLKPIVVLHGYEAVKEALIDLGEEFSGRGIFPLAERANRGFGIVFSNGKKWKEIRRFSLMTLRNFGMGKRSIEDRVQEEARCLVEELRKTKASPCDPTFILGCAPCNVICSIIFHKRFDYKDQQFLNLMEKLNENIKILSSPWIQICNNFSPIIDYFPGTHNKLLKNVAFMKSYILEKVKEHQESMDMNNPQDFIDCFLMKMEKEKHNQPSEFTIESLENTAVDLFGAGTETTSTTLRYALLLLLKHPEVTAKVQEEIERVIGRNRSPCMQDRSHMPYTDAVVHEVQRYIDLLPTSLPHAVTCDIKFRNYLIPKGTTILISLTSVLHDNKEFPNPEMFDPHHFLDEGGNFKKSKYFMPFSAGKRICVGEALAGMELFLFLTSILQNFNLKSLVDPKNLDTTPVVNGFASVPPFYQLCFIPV
Sequence of Cytochrome P450 3A4 (Homo sapiens) (P08684 whole entry, looked up): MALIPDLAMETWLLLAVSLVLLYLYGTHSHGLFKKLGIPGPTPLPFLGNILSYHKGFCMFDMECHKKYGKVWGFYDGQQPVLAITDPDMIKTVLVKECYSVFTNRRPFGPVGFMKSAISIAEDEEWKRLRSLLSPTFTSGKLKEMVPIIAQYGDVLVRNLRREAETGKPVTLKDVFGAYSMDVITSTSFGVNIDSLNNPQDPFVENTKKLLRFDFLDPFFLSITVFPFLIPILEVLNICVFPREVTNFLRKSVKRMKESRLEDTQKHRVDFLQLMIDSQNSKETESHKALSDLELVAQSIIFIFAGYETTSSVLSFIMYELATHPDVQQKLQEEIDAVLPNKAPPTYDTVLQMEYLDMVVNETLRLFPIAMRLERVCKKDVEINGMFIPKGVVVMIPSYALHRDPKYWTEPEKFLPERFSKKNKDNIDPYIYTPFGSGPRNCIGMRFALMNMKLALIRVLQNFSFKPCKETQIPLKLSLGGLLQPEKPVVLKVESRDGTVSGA

`O=S(=O)(F)C(F)(F)C(F)(F)C(F)(F)C(F)(F)C(F)(F)C(F)(F)C(F)(F)C(F)(F)F`: the result in test [1], in test [2], in test [3], in test [4] and in test [5] was inactive.
As for `Cc1ccc([N+](=O)[O-])cc1C`, the result in test [1], in [2], in [3], in test [4], in test [5] and in test [6] was inactive. Moreover, in [7], the AC50 is 2.77 µM (active).
As for `[N-]=[N+]=[N-]`, the outcome in test [1], in [2], in test [3], in test [4] and in test [5] was inactive.
Regarding `ClC(Cl)=C(c1ccc(Cl)cc1)c1ccccc1Cl`, the AC50 in test [1] was 20 µM (active); in test [2], 20 µM (active); in test [3], 20 µM (active); in test [4], 6.98 µM (active); in [5], 30.3 µM (active).
Turning to `CCOP(=S)(OCC)SCSCC`, the outcome in test [1], in test [2], in [3], in [4] and in [5] was inactive. The concentration at half-maximal activity (AC50) in test [8] was 4.19 µM (active); in [7], 9.32 µM (active).
For `O=P(OCC(Br)CBr)(OCC(Br)CBr)OCC(Br)CBr` (stereo not drawn), the result in test [1], in test [2], in [3], in test [4], in test [5] and in [9] was inactive. Moreover, the AC50 in test [7] was 4.35 µM (active).
Turning to `CCOc1ccc(C(C)(C)COCc2cccc(Oc3ccccc3)c2)cc1`, the result in test [1], in test [2], in test [3], in test [5] and in [6] was inactive. The half-maximal activity concentration (AC50) in [4] is 20 µM (active).
With `OCC1CO1` (stereo not drawn), the result in [2], in test [10], in test [3], in test [4] and in [5] was inactive.
With `CO/N=C(/C(=O)OC)c1ccccc1COc1ccccc1C`, the AC50 is 9.98 µM (active) in [11], 6.5 µM (active) in test [12], 2.85 µM (active) in test [7] and 4.24 µM (active) in test [13]. For the same compound, in the test with rat CYP2B1, gene 24300, the compound was called inactive.
Consider `CC(C)(C)c1ccc(O)cc1`, for which the result in test [1], in test [2], in test [3], in test [4] and in test [5] was inactive.
As for `CCNc1nc(Cl)nc(NC(C)(C)C)n1`, the outcome in [1], in test [2], in test [3], in test [4] and in test [5] was inactive. The concentration at half-maximal activity (AC50) in [7] was 6.82 µM (active).
`Nc1ccc([N+](=O)[O-])cc1Cl`: the outcome in [1], in test [2], in test [3], in [4] and in test [5] was inactive.
`Cc1c([N+](=O)[O-])cc2c(c1[N+](=O)[O-])C(C)(C)CC2(C)C`: the result in test [1], in [2], in test [3] and in test [5] was inactive. The concentration at half-maximal activity (AC50) in [4] is 7.41 µM (active).
On to `CC1(C)CN=C(NN=C(/C=C/c2ccc(C(F)(F)F)cc2)/C=C/c2ccc(C(F)(F)F)cc2)NC1`, for which the call in test [8] and in [15] was inactive. The values for the AC50 in [11] and in test [14] were 12.9 µM (active) and 5.19 µM (active), respectively.
On to `OCC(F)(F)OC(F)(F)C(F)(F)OC(F)(F)C(F)(F)OC(F)(F)F`, for which the AC50 was 39.4 µM (active) and 45.2 µM (active) in test [1]; 43.9 µM (active) and 43.4 µM (active) in [3]; 39 µM (active) and 21 µM (active) in test [4]; 30 µM (active) in [5]. Further, the result in [2] and in test [5] was inactive.
